The values below come from article PMC9574860, “Chemical Toolkit for PARK7: Potent, Selective, and High-Throughput” (Journal of Medicinal Chemistry, 2022).

Screen size: about 7,900 compounds; about 400 (5.1%) showed an effect of 50% or more. The full list was thinned out, with strong results kept by preference.

The experiment deals with Parkinson's disease protein 7 (PARK7/DJ1) (human, UniProt Q99497). Put plainly: primary screen, percent inhibition; read as competition with a fluorescent probe by fluorescence polarization; higher = more effect of the substance. The conditions noted are these: 100 µM. Summed up: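 Fluorescence-polarization probe displacement (JYQ-107, 20 nM final, 2 h) after 2 h preincubation of PARK7 (0.2 μM final) with each fragment at 100 μM final. Read-out ex/em 480/520 nm; remaining activity derived from FP signal loss relative to reference controls.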
Chain of Parkinson's disease protein 7 (PARK7/DJ1) (Q99497 whole entry, looked up, the tested form may be a part): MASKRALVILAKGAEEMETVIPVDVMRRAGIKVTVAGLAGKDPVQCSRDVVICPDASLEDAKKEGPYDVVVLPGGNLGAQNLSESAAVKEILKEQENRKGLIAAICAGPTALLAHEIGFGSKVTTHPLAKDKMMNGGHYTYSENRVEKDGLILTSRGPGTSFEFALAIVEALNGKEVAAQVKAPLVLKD
On to `N#Cc1cnccc1S`, for which the Inhibition % is recorded as 92.5%.

For `C=CC(=O)NC(C)(C)c1noc(C(C)(C)C)n1`, the Inhibition % stood at 17.1%.

On to `N#CC(=Cc1ccc(N)cc1)C(N)=O`, for which the Inhibition % was 8.09%.

As to `CC1(C)OB(c2ccc(N)c(O)c2)OC1(C)C`, the Inhibition % was found to be 92.7%.

With `O=C(CCl)Nc1ccc(F)cc1F`, the Inhibition % was determined as 23.9%.

Regarding `CC(OS(C)(=O)=O)C(C)c1ccc2ccccc2n1.Cl` (stereo not shown), the Inhibition % was determined as 24.3%.

As to `CN(Cc1ccc(Cl)c(Cl)c1)C(=O)CCl`, the Inhibition % is 43.3%.

For `Cc1cc(CN(C)c2ccc(C#N)nc2)no1`, the Inhibition % is -2.05%.

On to `COC(=O)c1ccc(CS(=O)(=O)F)cc1`, for which the Inhibition % is 7.95%.

In the case of `CC1(C)C(=O)NC1C1CCN(CC(C)(O)C(F)(F)F)CC1` (stereo not shown), the Inhibition % is recorded as 6.49%.

Turning to `C=CC(=O)Nc1c(C)nn(CC)c1C`, the Inhibition % is reported as 2.74%.

Turning to `C=CS(=O)(=O)c1ccc(C#N)cn1`, the Inhibition % is 1.18%.

As for `CC1(C(=O)Nc2cccc(S(=O)(=O)F)c2)CCCC1`, the Inhibition % is 97.7%.

As to `C=CC(=O)N1CC(=O)Nc2ccccc21`, the Inhibition % came to 10%.

Take `O=C1OCCC1N1CCOC(c2ccc(Cl)cc2)C1` (stereo not shown): the Inhibition % worked out at 7.62%.

Take `COc1cc(S(=O)(=O)F)c(Cl)cc1C(=O)O`: the Inhibition % was found to be 97.8%.

In the case of `N#CN(CC(=O)N1CCNC1=O)c1ccccc1`, the Inhibition % amounted to 3.42%.

As to `C=CC(=O)NC1CC(OCC)C12CCCCC2` (stereo not shown), the Inhibition % was determined as 4.59%.

As to `ClCCc1cscn1`, the Inhibition % is recorded as 5.31%.

Consider `CC1(C)OB(c2cccc(OCCN3CCCCC3)c2)OC1(C)C`, for which the Inhibition % worked out at -0.0143%.

Consider `Cc1cccc(NC2C=CS(=O)(=O)C2)c1` (stereo not shown), for which the Inhibition % is reported as 7.19%.

Turning to `CC1(C)CCC(OS(C)(=O)=O)CC1`, the Inhibition % is listed as 16.9%.

On to `O=C(Nc1ccc(CNC(=O)n2ccnc2)cc1)C1CC1`, for which the Inhibition % was determined as 92.1%.

For the molecule `CC(=O)SCCc1csc(-c2ccccn2)n1`, the Inhibition % is on record as 9.81%.

As for `O=c1onc(-c2ncccn2)n1Cc1ccccc1F`, the Inhibition % was determined as 1.26%.

As to `CCc1cc2c(=O)n(CCS(=O)(=O)F)cnc2s1`, the Inhibition % came to 9.17%.

In the case of `O=C(CCl)c1ccc(Cl)cc1`, the Inhibition % came out at 75.6%.

For `C=CC(=O)Nc1ccc(OCC)c(CO)c1`, the Inhibition % was determined as 4.38%.

As for `O=C(CCl)N1CCN(C(=O)c2cccs2)CC1`, the Inhibition % was found to be 40.3%.

With `O=c1[nH]c(-c2ccc(S(=O)(=O)F)cc2)nc2sc3c(c12)CCC3`, the Inhibition % stood at 15.9%.

Regarding `Cc1ccc(C=CS(=O)(=O)NCC(=O)O)cc1`, the Inhibition % turned out to be 81.7%.

Regarding `O=C1CC(Cc2ccccc2)N1` (stereo not shown), the Inhibition % was 3.33%.

For the molecule `Cc1cc(NS(=O)(=O)C2=CCCCC2)c[nH]c1=O`, the Inhibition % came out at 48.5%.

For `C=CC(=O)NC1CCC2(CC1)CC2(F)F` (stereo not shown), the Inhibition % is recorded as 3.45%.

Consider `C=CC(=O)NCc1nnc(C2CC2)o1`, for which the Inhibition % is listed as 6.84%.

For `CC1Cc2ccccc2N1C(=O)CCl` (stereo not shown), the Inhibition % turned out to be 8.22%.

With `O=C1OCCC1Sc1ncnc2ccsc12` (stereo not shown), the Inhibition % was determined as 3.13%.

Take `C=CC(=O)N1CCC12CCOC2` (stereo not shown): the Inhibition % is reported as 7.06%.

On to `Cc1cc(C(=O)CCl)c(C)n1-c1ccon1`, for which the Inhibition % came to 82.8%.

Take `C=CC(=O)Nc1ccc(Br)cc1`: the Inhibition % came to 6.59%.

For `C=CC(=O)N1CCc2ccc(C(=O)O)cc2CC1`, the Inhibition % was found to be 4.84%.

`CC(NC(=O)Oc1ccccc1)C(=O)O` (stereo not shown): the Inhibition % was found to be 10.1%.

Regarding `O=C(CCCl)NC1CCCc2ccccc21` (stereo not shown), the Inhibition % was determined as 2.39%.

Turning to `NC(=O)c1ccc(OCCCl)cc1`, the Inhibition % is recorded as -3.9%.

For `C=CC(=O)N1CCCCC1CS(C)(=O)=O` (stereo not shown), the Inhibition % came out at 5.69%.

Consider `Cl.O=C(CCl)Nc1ccc(N2CCCCC2)cc1`, for which the Inhibition % amounted to 89.3%.

Turning to `O=C(c1cccs1)N1CCC(CS(=O)(=O)F)CC1`, the Inhibition % amounted to 35.6%.

As for `COc1ccc(Cl)cc1C(=O)NNC(=O)CCl`, the Inhibition % turned out to be 29.8%.

In the case of `O=C(O)c1cccc(NS(=O)(=O)C=Cc2ccccc2)c1`, the Inhibition % is -0.0382%.

In the case of `Cc1cc(C(=O)CCl)c(C)n1Cc1ccco1`, the Inhibition % was 54.9%.

On to `O=C(CCl)c1ccc(C(F)(F)F)cc1`, for which the Inhibition % is given as 12%.

In the case of `CC1(C)C(=O)NC1c1ccco1` (stereo not shown), the Inhibition % is given as 1.96%.

With `CC1CC(Sc2nccc(C(F)(F)F)n2)C(=O)O1` (stereo not shown), the Inhibition % is 3.32%.

On to `O=C(NCC(F)(F)F)n1ccnc1`, for which the Inhibition % stood at 6.27%.

On to `O=C(CCl)c1ccns1`, for which the Inhibition % is 95.1%.

For `O=C(CCl)NC1CCN(C(=O)CCc2ccccc2)CC1`, the Inhibition % is given as 11.9%.

For `Nc1ccc(S(=O)(=O)F)c(F)c1`, the Inhibition % came out at 12.3%.

Regarding `CN(C)CCCn1c(S)nc2ccccc2c1=O`, the Inhibition % was determined as 5.79%.

For the molecule `CC(C)c1nc2c(n1C)CCN(c1cccnc1C#N)C2`, the Inhibition % was 87%.

For `O=C(CCl)c1ccc2[nH]c(=O)[nH]c2c1`, the Inhibition % worked out at 63.2%.

Turning to `N#CC(=Cc1ccccc1)C(=O)Nc1nncs1`, the Inhibition % is reported as 3.58%.

With `O=C(NCC12CCCN1CCC2)c1cccc(S(=O)(=O)F)c1`, the Inhibition % is reported as 86.4%.

Regarding `C=CC(=O)N1CCN(CCc2ccc(F)cc2)CC1`, the Inhibition % stood at 8.07%.

Consider `O=c1[nH]nc(-c2ccco2)o1`, for which the Inhibition % turned out to be 50.5%.
